# Records with an inconclusive call do not appear. Unmarked numbers belong to inactive results. Calls come from the whole dose curve; as a rule, active = well fitted cell-killing curve with a large enough effect; inconclusive = small, poorly fitted or top-dose-only effect, or effect the other way; inactive = flat fitted curve, though single readings scatter. Where a SMILES comes first, the peptide text is derived from it. [ ]: non-standard residue; d: D form. pGlu = O=C1CC[C@@H](C(=O)O)N1
# System: Tov-21-G
# Assay: Primary qHTS to identify gynecologic anti-cancer compounds using libraries of approved drugs and bioactive compounds (AID 1345084); note: nearly all actives have a fitted effect of over 55% in size
# Conditions: Gynecologic cancer cell panel viability, ATPlite luminescence, 48 h; series mostly up to 57.5 µM; activity change, negative = cytotoxicity: at the top concentration
# Summary of the method: (§1)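 48 h compound exposure at 37 C, 5% CO2; five-point qHTS. ATPlite luminescence readout of cell ATP.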
# % is set by controls: 0 for no effect and ±100 for the full control effect.
row,Compound,"activity change, negative = cytotoxicity [%]"
1,CC1(C)OC(=O)Nc2ccc(Br)cc21,-2.21
2,Cc1cccc(C)c1NC(=O)c1ccc(N)cc1,-2.38
3,Cc1cccc(OCC(O)CNC(C)(C)C)c1C (centres undefined),-8.65
4,Cc1coc2ccccc2c1=O,8.95
5,COC(=O)c1cc(Cl)c(NC(C)=O)cc1OC,-45.2
6,CSCC[C@H](NC(=O)[C@H](Cc1c[nH]c2ccccc12)NC(=O)CCNC(=O)OC(C)(C)C)C(=O)N[C@@H](CC(=O)O)C(=O)N[C@@H](Cc1ccccc1)C(N)=O,4.13
7,CC(C)C(=O)OCc1cccc(OC(=O)[C@@H]2N3C(=O)[C@@H](NC(=O)Cc4ccccc4)[C@H]3SC2(C)C)c1,0.0706
8,COC(=O)c1ccc(NC(C)=O)cc1OC,6.9
9,Cc1[nH]cnc1-c1ccc(Cl)cc1,3.41
10,Cc1ccc(C(=O)C(=O)O)cc1C,0.633
11,COc1ccc(CCC(C)=O)cc1,19.4
12,Cc1sccc1Br,7.11
13,CCc1cc2cc(OC)c(OC)cc2c(Cc2ccccc2)n1,8.25
14,Cc1ccc(C(C)OC(=O)C2(C)CCC(C(=O)O)C2(C)C)cc1 (centres undefined),7.49
15,Fc1ccc(C(c2ccc(F)cc2)N2CCNCC2)cc1,1.38
16,CCOC(=O)Oc1ccc(CCNC(=O)[C@H](CCSC)NC(C)=O)cc1OC(=O)OCC,2.95
17,CCNC(=O)[C@@H]1CCCN1C(=O)[C@H](CCCN=C(N)N)NC(=O)[C@H](CC(C)C)NC(=O)CNC(=O)[C@H](Cc1ccc(O)cc1)NC(=O)[C@H](CO)NC(=O)[C@H](Cc1c[nH]c2ccccc12)NC(=O)[C@H](Cc1cnc[nH]1)NC(=O)[C@@H]1CCC(=O)N1 ([pGlu]HWSYGLRP-NHEt),0.588

# System: Tov112D
# Assay: as above
# Conditions: Gynecologic cancer cell panel viability, ATPlite luminescence, 48 h; series mostly up to 57.5 µM; activity change, negative = cytotoxicity: at the top concentration
# Summary of the method: as §1
row,Compound,"activity change, negative = cytotoxicity [%]"
1,CCCCCN(CCCOC)C(=O)C(CCC(=O)O)NC(=O)c1ccc(Cl)c(Cl)c1 (centres undefined),-0.0348
2,CCCCCCn1c(=O)c2c(ncn2C)n(C)c1=O,9.56
3,CCCc1ncc(C(=O)O)s1,7.94
4,C/C(=N/NC(=O)c1ccncc1)C(=O)O,1.22
5,COC(=O)/C=C(/C)N,4.59
6,NS(=O)(=O)c1cc2c(cc1Cl)CN(C1CCCCC1)C2=O,0.0348
7,O=C1NC(c2ccccc2)(c2ccccc2)C(=O)N1COP(=O)(O)O,7.98
8,CCc1cccc2c(CCO)c[nH]c12,5.54
9,CCCCC(CC)CNC(=O)CC(C)OC(=O)CCC(=O)O (centres undefined),0.952
10,O=C(O)c1ccc(OCCN2CCCCC2)cc1,5.51
11,CCCC(=O)O[C@]1(C(=O)CC)CC[C@H]2[C@@H]3CCC4=CC(=O)CC[C@]4(C)[C@H]3[C@@H](O)C[C@@]21C,-1.22
12,CC(C)N(CCC(=O)c1ccc2ccccc2c1)Cc1ccccc1,-0.0817
13,COC(=O)CCCCC(CCSS/C(CCO)=C(\C)N(C=O)Cc1cnc(C)nc1N)SC(C)=O (centres undefined),3.06
14,O=C1CC2(CCCC2)CC(=O)N1,7.52
15,CCCCOCCOC(=O)c1cccnc1,1.45
16,CC(=O)N[C@@H](CO)C(=O)N[C@@H](CC(=O)O)C(=O)N[C@@H](CCCCN)C(=O)N1CCC[C@H]1C(=O)O (Ac-SDKP-OH),12.8
17,CC(=O)O[C@@H]1CC2C3CCc4cc(OC(=O)c5ccccc5)ccc4C3CCC2(C)[C@H]1OC(C)=O (some centres undefined),0.674
18,Cc1ccc2c(Cl)cc(Cl)c(O)c2n1,0.0582
19,CC(Oc1c(Cl)cccc1Cl)C1=NCCN1 (centres undefined),-2.62

row,Compound,"activity change, negative = cytotoxicity [%]"
1,N#CC1(c2ccc(F)cc2)CCC(=O)CC1,-7.89
2,CC1(C)OC(=O)Nc2ccc(Br)cc21,5.08
3,Cc1cccc(C)c1NC(=O)c1ccc(N)cc1,-2.3
4,Cc1cccc(OCC(O)CNC(C)(C)C)c1C (centres undefined),5.75
5,Cc1coc2ccccc2c1=O,7.36
6,COC(=O)c1cc(Cl)c(NC(C)=O)cc1OC,-12
7,CSCC[C@H](NC(=O)[C@H](Cc1c[nH]c2ccccc12)NC(=O)CCNC(=O)OC(C)(C)C)C(=O)N[C@@H](CC(=O)O)C(=O)N[C@@H](Cc1ccccc1)C(N)=O,6.61
8,CC(C)C(=O)OCc1cccc(OC(=O)[C@@H]2N3C(=O)[C@@H](NC(=O)Cc4ccccc4)[C@H]3SC2(C)C)c1,4.9
9,COC(=O)c1ccc(NC(C)=O)cc1OC,4.78
10,Cc1[nH]cnc1-c1ccc(Cl)cc1,-2.17
11,Cc1ccc(C(=O)C(=O)O)cc1C,1.45
12,COc1ccc(CCC(C)=O)cc1,2.16
13,Cc1sccc1Br,10.5
14,CCc1cc2cc(OC)c(OC)cc2c(Cc2ccccc2)n1,4.81
15,Cc1ccc(C(C)OC(=O)C2(C)CCC(C(=O)O)C2(C)C)cc1 (centres undefined),11.9
16,Fc1ccc(C(c2ccc(F)cc2)N2CCNCC2)cc1,2.83
17,CCOC(=O)Oc1ccc(CCNC(=O)[C@H](CCSC)NC(C)=O)cc1OC(=O)OCC,-2.18
18,CCNC(=O)[C@@H]1CCCN1C(=O)[C@H](CCCN=C(N)N)NC(=O)[C@H](CC(C)C)NC(=O)CNC(=O)[C@H](Cc1ccc(O)cc1)NC(=O)[C@H](CO)NC(=O)[C@H](Cc1c[nH]c2ccccc12)NC(=O)[C@H](Cc1cnc[nH]1)NC(=O)[C@@H]1CCC(=O)N1 ([pGlu]HWSYGLRP-NHEt),-4.73
